Rows were chosen to be rich in hits. Some 2.2% of all compounds tested hit in one or more screens of this group.
EWS-Fli inh: inhibitors of EWS/Fli oncoprotein transcriptional activity. A673 NR0B1-luciferase reporter, viability-normalised. inhibition, % at 12.6 µM. actives 0.67% (n = 350,000). AID 651661;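 active = mean inhibition of at least 50% after viability correction, with every replicate also passing that limit; inconclusive = mean reaches 50% but only one of two replicates passes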;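 also: firefly luciferase signal divided by Alamar Blue viability fluorescence both relative to DMSO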
LMP1 NFkB inh: inhibitors of Epstein-Barr LMP1-induced NF-kappaB reporter; inhibition, % at 12.5 µM; LMP1-induced NF-kappaB luciferase reporter cells, luminescence; AID 504558; actives 0.69% (n = 350,000); in the data active = inhibition above about 41%; inconclusive = no clear call, values can overlap the other calls;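 also: 0% = neutral control wells and 100% = reference inhibitor control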
LGR2 antag: blocks bursicon-induced cAMP signaling via Drosophila LGR2; AID 720647; HEK293 LGR2, CRE-luciferase, bursicon-stimulated, 4 h; inhibition, % at 9.99 µM; actives 0.35% (n = 380,000);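 active = drop in luminescence signal, shown as inhibition above about 50% in the replicate tests, limit read from the data, passing the limit was not always enough; inconclusive = probably only some replicates passing the limit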;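 also: agonist challenge used bursicon conditioned medium at about half maximal strength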
Shn3 inh set2: reduces Shn3 3'UTR luciferase signal in osteoblasts; Clone20 osteoblast Shn3 3'UTR firefly luciferase, 24 h; inhibition, % at 12.5 µM; actives 0.52% (n = 360,000);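 active = mean inhibition of at least 75% with every replicate also reaching 75%; inconclusive = mean inhibition at least 75% but some replicate below; inactive = mean inhibition below 75%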;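 also: 0% = median of neutral control wells and 100% = pilot-screen positive control compound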
MITF TRPM1 inh: reduces MITF-dependent TRPM1 promoter luciferase signal | SK-MEL-5 TRPM1 promoter luciferase, 24 h | inhibition, % at 12.5 µM | actives 0.83% (n = 330,000);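 active = mean inhibition across replicates of 60% or more, whatever share of single replicates reaches that level; inconclusive = some that reach 60%, reason not given; inactive = mean inhibition across replicates below 60%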
PAX8 reporter: lowers PAX8-driven luciferase in RMG-I cells; RMG-I TPO-luciferase reporter, SteadyGlo, 24 h; inhibition, % at 12.6 µM; actives 1.2% (n = 360,000);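 active = mean replicate inhibition at least 60% with every replicate also reaching 60%; inconclusive = only one of the two criteria is met; inactive = mean below 60% and not all replicates reaching 60%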;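 also: luciferase light reporting Pax8 driven TPO promoter activity; plate controls were median of neutral control wells for no effect and mitoxantrone controls for full effect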
* marks the source's active call; other numbers are inactive results; ? = inconclusive; nt = not tested or not shown.

SMILES	EWS-Fli inh	LMP1 NFkB inh	LGR2 antag	Shn3 inh set2	MITF TRPM1 inh	PAX8 reporter
C[C@@H]1CN([C@@H](C)CO)C(=O)Cc2cc(NS(=O)(=O)c3cccs3)ccc2O[C@H]1CN(C)Cc1ccc(C(F)(F)F)cc1	33	nt	27	nt	nt	91*
CC(=O)NC(C)c1ccc(Cl)c(Cl)c1 (stereo unspecified)	nt	4	12	-12	6	nt
Cc1nc(-c2ccc(C(=O)Nc3cccc(F)c3)cc2)cs1	31	-3	60*	12	-3	19
CCCC(=O)Nc1ccc2c(c1)C(=O)N(C)C[C@H](OC)[C@H](C)CN(C(C)=O)[C@@H](C)CO2	-2	nt	-2	nt	nt	nt
CC(C)(C)n1nnnc1C(c1cccs1)N1CCCC2(CCCCC2)C1 (stereo unspecified)	8	2	9	85*	2	nt
COc1cccc(S(=O)(=O)Nc2ccc3c(c2)[C@@H]2C[C@H](CC(=O)NCc4ccccc4F)O[C@@H](CO)[C@@H]2O3)c1	-17	nt	-7	nt	nt	-21
CO[C@H]1CN(C)C(=O)c2ccc(NC(=O)Nc3cccc(F)c3)cc2OC[C@H](C)N(C(=O)C2CC2)C[C@@H]1C	-7	nt	4	nt	nt	nt
CCCCCc1ccc(OCCCC[n+]2ccc(C)cc2)c(CCCCC)c1	33	20	54*	84	101*	74*
O=C(NCC1CCCCC1)C1(CC2CC(c3cccc(Br)c3)=NO2)CCNCC1 (stereo unspecified)	14	-2	7	-23	65*	4
C[C@@H](NC(=O)C[C@@H]1CC[C@@H](NC(=O)Cc2ccccn2)[C@H](CO)O1)c1ccccc1	3	nt	-6	nt	nt	-11
CSc1oc(-c2ccc(F)cc2)nc1S(=O)(=O)c1ccc(F)cc1	10	89*	16	20	-22	-15
COc1ccc(S(=O)(=O)N(C)C[C@H]2OCCCC[C@@H](C)Oc3ccc(NC(=O)Nc4ccc(C(F)(F)F)cc4)cc3C(=O)N([C@@H](C)CO)C[C@H]2C)cc1	-4	nt	-5	nt	nt	8
CCOC(=O)CCSc1nc(N2CCOCC2)c2c(c1C#N)CC(C)(C)OC2	11	63*	-4	-5	-13	19
CC(=O)N(C)/C=C1\Sc2ccccc2C1=O	nt	-9	-22	1	-1	nt
O=C(c1ccc([N+](=O)[O-])s1)N1CCCc2ccccc21	11	-7	5	4	70*	3
O=S(=O)(c1ccc2c(c1)C(=NO)c1cc(S(=O)(=O)N3CCCCC3)ccc1-2)N1CCCCC1	nt	85*	nt	98*	88*	109*
COc1ccccc1S(=O)(=O)N[C@H]1CC[C@@H](CCNC(=O)C2CCC2)O[C@@H]1CO	-10	nt	3	nt	nt	0
C[C@H]1CCCCO[C@@H](CN(C)S(=O)(=O)c2cccs2)[C@@H](C)CN([C@@H](C)CO)C(=O)c2cc(NC(=O)NC3CCCCC3)ccc2O1	23	nt	26	nt	nt	97*
Cc1noc(C)c1S(=O)(=O)Nc1ccc2c(c1)C(=O)N([C@@H](C)CO)C[C@H](C)[C@H](CN(C)C(=O)Nc1ccc(C(F)(F)F)cc1)OCCCC[C@H](C)O2	-12	nt	40	nt	nt	89*
CO[C@@H]1CN(C)C(=O)c2cc(NS(C)(=O)=O)ccc2OC[C@H](C)N(CCC(F)(F)F)C[C@@H]1C	-3	nt	3	nt	nt	nt
CN1CCN(C(=O)C[C@H]2CC[C@@H]3[C@H](COC[C@@H](O)CN3Cc3cccc(F)c3)O2)CC1	-7	nt	10	nt	nt	-3
CCCNC(=O)N[C@@H]1CC[C@@H](CCn2cc(C3CCCC3)nn2)O[C@@H]1CO	-2	nt	0	nt	nt	0
CCN(C(=O)COC(=O)c1c2c(nc3ccccc13)/C(=C/c1ccccc1)CC(C)C2)C1CCS(=O)(=O)C1 (stereo unspecified)	nt	-27	18	4	12	67*
COc1ccc(CC2=CC(=O)c3ccccc3C2=O)cc1	69*	7	-8	89*	8	18
O=C(O)c1cccc(NC(=O)c2ccc(COc3ccc(Cl)cc3)cc2)c1	-37	6	-11	-29	-29	-28
SMILES	EWS-Fli inh	LMP1 NFkB inh	LGR2 antag	Shn3 inh set2	MITF TRPM1 inh	PAX8 reporter
CCCCc1c(-c2ccccc2OC)ncn1Cc1ccc(C)cc1	35	nt	27	nt	nt	61*
O=C(C1CCC1)N1CC(=O)N2[C@H](C1)[C@H](c1ccc(C#Cc3cccc(F)c3)cc1)[C@@H]2CO	-2	nt	-3	nt	nt	81*
O=C(C[C@H]1C=C[C@H](NS(=O)(=O)c2ccccc2)[C@@H](CO)O1)NCc1ccccc1F	-2	nt	5	nt	nt	-15
CCC(=O)c1cn(CC(=O)Nc2ccccc2Cl)c2ccccc12	7	-2	-11	89*	-4	19
CCN(C(=O)COC(=O)c1c(C)nn(-c2ccccc2)c1C)C1CCS(=O)(=O)C1 (stereo unspecified)	-57	-17	-13	-32	-28	-69
O=C(C[n+]1cc(-c2ccc(Cl)cc2)n2c1CCC2)N1c2ccccc2Sc2ccccc21	nt	3	8	-10	12	70*
N#C[C@H]1[C@H](c2ccc(C#Cc3ccccc3F)cc2)[C@H](CO)N1C(=O)C1CC1	-36	nt	62*	nt	nt	2
CN(C)CCNCCCNc1c2ccccc2nc2cccc([N+](=O)[O-])c12	6	-6	-5	11	103*	20
COc1ccc(S(=O)(=O)Nc2ccc3c(c2)C(=O)N([C@@H](C)CO)C[C@H](C)[C@@H](CN(C)C(=O)C2CCCCC2)OCCCC[C@H](C)O3)cc1	12	nt	6	nt	nt	34
Nc1nc(Sc2ccc(C(F)(F)F)cc2[N+](=O)[O-])n[nH]1	nt	3	nt	-5	14	23
COc1cc([N+](=O)[O-])ccc1-c1ccc(/C=N\n2cnnc2)o1	5	-10	4	6	9	9
O=[N+]([O-])c1cc(O)c2ncccc2c1	22	nt	-14	nt	nt	31
C[C@H](CO)N1C[C@H](C)[C@H](CN(C)C(=O)Nc2cc(F)ccc2F)Oc2cc(/C=C/c3ccccc3)ccc2S1(=O)=O	19	nt	5	nt	nt	65*
CCOC(=O)c1cccc(NC(=O)c2cc3ccccc3o2)c1	84*	-12	-15	-93	-24	-79
C[C@H]1CN([C@@H](C)CO)S(=O)(=O)c2ccc(C3=CCCC3)cc2O[C@H]1CN(C)S(=O)(=O)c1ccc(F)cc1	-3	nt	-12	nt	nt	nt
Cc1noc(C)c1S(=O)(=O)Nc1ccc2c(c1)C(=O)N([C@H](C)CO)C[C@@H](C)[C@H](CN(C)C(=O)Nc1ccc(F)cc1)O2	-5	nt	-12	nt	nt	-9
CC(C)NC(=O)NCC[C@H]1CC[C@@H](NC(=O)Nc2ccccc2)[C@@H](CO)O1	-6	nt	-11	nt	nt	0
